This is an account of results in PubChem BioAssay.

Active and inactive are the calls of the source.

For one experiment, the target named is Albumin (Bos taurus) (UniProt P02769). The experiment can be described thus: bovine serum albumin binders on microarray, profiling panel, artefact control for SMM control protein annotation, biochemical, small-molecule microarray, Alexa647 label, 635/667 nm fluorescence (AID 1118).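 Further: score merges 667 nm emission intensity and signal-to-noise per printed compound spot.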 The conditions noted are these: BSA-A647 binding, fluorescence 635 nm, higher = more signal.

Experiment [1] can be described thus: small-molecule microarray binders of probe aXIP, primary screen, biochemical, NeuroSMM set, 635/667 nm fluorescence (AID 1119).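 Further: probe is the protein aXip251-270 applied at 1 µg/mL to compound-printed slides; binding of probe to printed compounds measured as 667 nm fluorescence plus signal to noise.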 The conditions noted are these: higher = more signal, called active from +8 up or from −8 down.
A short description of experiment [2]: small-molecule binders of probe aNOTCH3, primary screen, biochemical, small-molecule microarray, 635/667 nm fluorescence (AID 1120).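 Further: probe is a biotin-tagged antibody raised against NOTCH3 rather than NOTCH3 protein; score merges spot fluorescence near 667 nm with spot signal to noise.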 The note with it: higher = more signal.
A short description of experiment [3]: small-molecule binders of probe aNOTCH2, primary screen, biochemical, small-molecule microarray, 635/667 nm fluorescence (AID 1121).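 Further: score merges feature fluorescence read at 667 nm with its signal to noise.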 The note with it: higher = more signal.
The target in experiment [4] is Carbonic anhydrase 2 (Homo sapiens) (UniProt P00918). The experiment can be described thus: CAII small-molecule binders, profiling panel, biochemical, small-molecule microarray, Alexa647-labelled CAII (AID 1122). The note with it: CAII-A647 binding fluorescence, higher = more signal.
Experiment [5] can be described thus: COS7 lysate on small-molecule microarray, probe aHis, 635 nm (AID 1123).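 Further: z-score combines 667nm fluorescence intensity with signal-to-noise per printed compound spot.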 The note with it: COS7 cell lysate, fluorescence, higher = more signal.
Experiment [6] in a line: compound binding in COS7 lysate, probe aLAP1, primary screen, cell lysate, small-molecule microarray (AID 1124).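 Further: lysate comes from COS7 cells expressing LAP1 and is applied at 0.3 µg/mL; score merges spot fluorescence near 667 nm with signal-to-noise over triplicate slides.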 The conditions noted are these: probe aLAP1, fluorescence, higher = more signal.
The next experiment deals with Sam68 (KHDRBS1). The experiment can be described thus: Sam68 small-molecule binders, primary screen, biochemical, small-molecule microarray, 635 nm fluorescence (AID 1125).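 Further: score merges 667 nm channel intensity with signal to noise over triplicate slides.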 The note with it: small-molecule microarray binding, higher = more signal.
In experiment [7] the test system is Chordin-like protein 2 (CHRDL2). The experiment can be described thus: CHRDL2 small-molecule binders, primary screen, biochemical, small-molecule microarray, 635 nm fluorescence (AID 1126).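 Further: printed compound slides probed with Chrdl2 protein at 4 µg/mL for 1 h at 4 C; score merges 667 nm emission intensity with signal to noise over three replicate slides.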 The note with it: small-molecule microarray binding, fluorescence 635 nm; higher = more signal.
The target of experiment [8] is Concanavalin-A (Canavalia ensiformis) (UniProt P02866). As to the kind of experiment: ConA small-molecule binders, primary screen, artefact control for SMM control protein annotation, biochemical, small-molecule microarray, Alexa647 label, 635 nm (AID 1127).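 Further: z combines 667 nm emission intensity with signal-to-noise across three replicate slides.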 The note with it: ConA-A647 binding fluorescence, higher = more signal.
Chain of Concanavalin-A (Canavalia ensiformis) (P02866 whole entry, looked up): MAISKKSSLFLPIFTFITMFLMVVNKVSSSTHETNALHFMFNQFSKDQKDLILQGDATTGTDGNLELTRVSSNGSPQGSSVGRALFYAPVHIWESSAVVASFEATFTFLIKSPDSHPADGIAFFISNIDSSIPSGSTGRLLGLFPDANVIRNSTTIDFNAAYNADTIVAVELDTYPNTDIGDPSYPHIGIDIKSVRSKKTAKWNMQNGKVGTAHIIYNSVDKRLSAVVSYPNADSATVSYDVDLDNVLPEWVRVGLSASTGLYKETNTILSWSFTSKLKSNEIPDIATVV

Chain of Albumin (Bos taurus) (P02769 whole entry, looked up): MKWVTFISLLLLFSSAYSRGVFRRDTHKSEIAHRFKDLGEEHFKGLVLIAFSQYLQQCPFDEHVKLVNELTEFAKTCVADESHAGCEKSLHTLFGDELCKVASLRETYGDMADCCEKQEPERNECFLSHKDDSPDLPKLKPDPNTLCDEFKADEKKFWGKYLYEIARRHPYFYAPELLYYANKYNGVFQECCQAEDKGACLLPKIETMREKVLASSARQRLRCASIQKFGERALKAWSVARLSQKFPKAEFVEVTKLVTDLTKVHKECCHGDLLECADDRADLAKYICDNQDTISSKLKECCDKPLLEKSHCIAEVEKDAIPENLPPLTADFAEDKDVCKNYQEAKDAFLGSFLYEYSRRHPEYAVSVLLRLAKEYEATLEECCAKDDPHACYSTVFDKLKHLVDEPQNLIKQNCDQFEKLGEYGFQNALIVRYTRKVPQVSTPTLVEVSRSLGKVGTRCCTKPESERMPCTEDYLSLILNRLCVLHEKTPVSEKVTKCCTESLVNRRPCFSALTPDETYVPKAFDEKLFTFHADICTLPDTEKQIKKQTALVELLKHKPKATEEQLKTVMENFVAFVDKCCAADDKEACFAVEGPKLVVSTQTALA

Regarding `COC(=O)[C@@]1(Cc2ccc(F)cc2)[C@H]2c3cc(C(=O)N4CCCC4)n(Cc4cc(F)cc5c4OCOC5)c3C[C@H]2CN1C(=O)c1ccccc1`, the composite z-score was 0.892 with Albumin (Bos taurus); 0.0925 in experiment [2]; 0.0266 in [3]; -0.0414 in experiment [4]; -0.203 in experiment [5]; -0.669 in experiment [6]. Besides, the composite z-score in the experiment on Sam68 (KHDRBS1) is -0.349; in experiment [7] it was -0.631; in [8], 1.07. For the same compound, the composite Z-score in [1] was 0.364 (inactive).

`CC(C)C(CO)N1C(=O)[C@@H]2C3C(=O)OCCC/C=C\[C@H]3OC23C=CCN(Cc2ccccc2)C(=O)[C@@H]13` (stereo not given in full): the composite z-score is -1.25 in the experiment with Albumin (Bos taurus); -0.159 in experiment [2]; -0.11 in experiment [3]; 0.902 in [4]; 0.708 in experiment [5]; 1.5 in experiment [6]. The composite z-score was -0.173 in the experiment with Sam68 (KHDRBS1), -1.11 in [7] and -1.67 in experiment [8]. Besides, the composite Z-score in [1] was -0.157 (inactive).

In the case of `O=C1C[C@@](C(=O)NCc2ccccc2)(c2ccc([N+](=O)[O-])cc2)[C@@H](c2ccc(CO)cc2)N1C1CCCCC1`, the composite z-score with Albumin (Bos taurus) was -0.77; in [2], 0.14; in [3], 0.0847; in [4], 0.317; in experiment [5] it was 2.89; in experiment [6], 1.76. Besides, the composite z-score in the experiment on Sam68 (KHDRBS1) was 1.03; in [7], 0.575; in experiment [8], 1.07. The composite Z-score in experiment [1] was 1.06 (inactive).

As to `C[C@@H]1ON(c2ccc(I)cc2)[C@H](c2cccc(NC(=O)OCC3c4ccccc4-c4ccccc43)c2)[C@H]1C(=O)N1C(=O)OC[C@H]1Cc1ccccc1`, the composite z-score in the experiment with Albumin (Bos taurus) was -0.0188; in experiment [2], 0.0276; in [3] it was -0.126; in experiment [4] it was 0.456; in experiment [5], 0.367; in experiment [6] it was 0.111. The values for the composite z-score (with Sam68 (KHDRBS1); in [7]; in experiment [8]) were 0.668, 0.926 and 1.01, respectively. Besides, the composite Z-score in [1] is -0.222 (inactive).

Turning to `N#Cc1ccc(-c2cccc(=O)o2)cc1`, the composite z-score in the experiment with Albumin (Bos taurus) is 0.341; in experiment [2], 0.0426; in [3], -0.0928; in experiment [4], 0.0483; in experiment [5] it was 0.365; in [6], -0.0816. The values for the composite z-score (with Sam68 (KHDRBS1); in experiment [7]; in experiment [8]) were 0.808, 0.252 and 0.411, respectively. Also, the composite Z-score in [1] is -0.0662 (inactive).

As for `COc1ccc([Si](C)(C)[C@@H]2[C@@H](CC(=O)N(CCO)Cc3ccccc3)O[C@]3(C(=O)N(Cc4ccc(I)cc4)c4ccccc43)[C@H]2C)cc1`, the composite z-score with Albumin (Bos taurus) is -0.596; in [2] it was 0.456; in experiment [3], 0.02; in [4], 0.414; in experiment [5], 0.568; in [6], 0.965. In addition, the composite z-score in the experiment with Sam68 (KHDRBS1) turned out to be 0.793; in experiment [7], 1.36; in experiment [8], 0.817. The composite Z-score in [1] is 0.317 (inactive).

With `C=CCOC(=O)[C@H]1[C@@H]2C(=O)O[C@@H](c3ccccc3)[C@@H](c3ccccc3)N2[C@@H](c2ccc(OCCOC(=O)[C@H]3C[C@H]4C(=O)N[C@@H](CC(C)C)C(=O)N4[C@H]3c3ccc(O)cc3)cc2)[C@]12C(=O)Nc1ccccc12`, the composite z-score in the experiment with Albumin (Bos taurus) is -1.5; in experiment [2], 0.0695; in experiment [3] it was -0.0666; in experiment [4], 0.368; in [5] it was 1.74; in experiment [6] it was 0.878. Also, the composite z-score is 1.31 with Sam68 (KHDRBS1), 1.26 in experiment [7] and 1.06 in experiment [8]. Further, the composite Z-score in [1] was 0.0398 (inactive).

For the compound `O=C(O)[C@H](Cc1ccccc1)n1cc(C2(O)CCCCC2)nn1`, the composite z-score was 0.568 with Albumin (Bos taurus); 0.0191 in experiment [2]; -0.147 in experiment [3]; 0.54 in [4]; 1.46 in experiment [5]; 0.0496 in experiment [6]. The composite z-score in the experiment with Sam68 (KHDRBS1) is 1.01; in [7] it was -0.0151; in experiment [8], 0.463. Further, the composite Z-score in [1] was 0.217 (inactive).

For `CCOC(=O)C[C@H]1[C@H](OC(=O)Cc2ccc3c(c2)OCO3)[C@@H](NC(=O)Cc2ccc(OC)cc2)c2cc(OCCCO)ccc2N1C(=O)Cc1ccc(OC)cc1`, the composite z-score with Albumin (Bos taurus) is 0.635; in experiment [2] it was -0.143; in [3], -0.172; in experiment [4] it was 0.263; in [5] it was 0.428; in experiment [6], 0.0995. Besides, the values for the composite z-score (with Sam68 (KHDRBS1); in experiment [7]; in experiment [8]) were 0.323, -0.0366 and -0.117, respectively. The composite Z-score in [1] is 0.472 (inactive).

Turning to `Cc1ccccc1C(O)C1C=CC2C(=O)N(c3ccccc3)C(=O)C2N1Nc1ccccc1` (stereo not given), the composite z-score is 0.944 with Albumin (Bos taurus); 0.312 in [2]; -0.0485 in experiment [3]; 0.781 in [4]; 2.94 in experiment [5]; 0.0139 in experiment [6]. In addition, the composite z-score in the experiment with Sam68 (KHDRBS1) was 1.29; in experiment [7] it was -0.147; in [8], 1.14. Besides, the composite Z-score in [1] was 0.738 (inactive).

Turning to `C=CCOC(=O)[C@@H]1[C@H]2C(=O)O[C@H](c3ccccc3)[C@H](c3ccccc3)N2[C@H](c2ccc(OCCOC(=O)[C@H]3C[C@H]4C(=O)N5CCC[C@H]5C(=O)N4[C@H]3c3cccc(OCCO)c3)cc2)[C@@]12C(=O)Nc1ccc(I)cc12`, the composite z-score with Albumin (Bos taurus) is -0.638; in experiment [2] it was -0.0328; in experiment [3], -0.0228; in [4], 0.219; in experiment [5] it was 0.942; in [6], 0.448. In addition, the composite z-score in the experiment on Sam68 (KHDRBS1) came to 1.3; in experiment [7], 1.02; in experiment [8], 1.17. In addition, the composite Z-score in [1] was 1.17 (inactive).

Regarding `CCOC(=O)C1=CC[C@@H](c2ccc(OC)cc2)N(S(=O)(=O)c2ccc(C)cc2)[C@H]1c1ccc(C)cc1`, the composite z-score with Albumin (Bos taurus) was 0.446; in experiment [2], 0.0203; in experiment [3], -0.084; in experiment [4] it was 0.222; in experiment [5] it was 1.99; in experiment [6] it was 0.423. Besides, the figures for the composite z-score (in the experiment with Sam68 (KHDRBS1); in [7]; in experiment [8]) were 1.34, -0.554 and 0.669, respectively. Besides, in [1], the composite Z-score was 0.477 (inactive).

On to `CC1CC/C=C\[C@H]2OC34C=CCN(Cn5nnc6ccccc65)C(=O)[C@H]3N(CCCCCCO)C(=O)[C@@H]4C2C(=O)O1` (stereo not given in full), for which the composite z-score was -0.252 in the experiment with Albumin (Bos taurus); -0.427 in [2]; -0.214 in [3]; 0.398 in [4]; -0.0339 in experiment [5]; 0.523 in experiment [6]. The composite z-score is -0.682 with Sam68 (KHDRBS1), -1.25 in experiment [7] and 0.257 in experiment [8]. The composite Z-score in [1] is 0.347 (inactive).

As for `C=C(CCCC)/C(=C/C[C@H](OC(C)=O)c1cccc(OCCO)c1)c1cnc2ccccc2c1`, the composite z-score with Albumin (Bos taurus) was -0.0372; in [2], -0.135; in experiment [3], -0.149; in experiment [4] it was 0.84; in [5], -0.66; in experiment [6], -0.207. For the same compound, the composite z-score was 0.0549 in the experiment on Sam68 (KHDRBS1), 0.466 in [7] and 0.116 in experiment [8]. Besides, the composite Z-score in experiment [1] was -0.325 (inactive).

`Cc1ccc(N2C(=O)c3ccccc3[C@](C)(C(=O)NCCCN(C)C)[C@@H]2c2ccc(CO)cc2)nc1`: the composite z-score was 0.656 with Albumin (Bos taurus); -0.0984 in experiment [2]; -0.13 in experiment [3]; 0.281 in experiment [4]; 0.93 in experiment [5]; -0.728 in experiment [6]. Further, the composite z-score in the experiment on Sam68 (KHDRBS1) was 0.276; in experiment [7], -1.19; in [8] it was 0.0368. For the same compound, the composite Z-score in experiment [1] was -0.392 (inactive).

On to `O=C1O[C@@H](c2ccccc2)[C@@H](c2ccccc2)N2[C@@H](c3ccccc3OCCO)[C@]3(C(=O)Nc4ccc(C#CCCO)cc43)[C@@H](C(=O)NC[C@H](O)c3ccccc3)[C@H]12`, for which the composite z-score is 0.366 with Albumin (Bos taurus); 0.307 in [2]; 0.255 in [3]; 0.557 in experiment [4]; 2.25 in [5]; 1.31 in experiment [6]. In addition, the composite z-score is 1.28 with Sam68 (KHDRBS1), 0.454 in [7] and 1.12 in [8]. Besides, in experiment [1], the composite Z-score was 0.45 (inactive).
